PubChem BioAssay (EPA / NIEHS)
Results filed as inconclusive are left out. Calls of active or inactive are those of the source. How the source made its calls: active means hit-call score of the fitted dose curve at least 0.9, where 1 is the maximum; inconclusive means response in the unintended direction; inactive means score below 0.9.

These compounds were tested against human Phosphatase and Tensin Homolog (PTEN), PTEN (gene 5728) (UniProt P60484) (assay: NVS_ENZ_hPTEN: NovaScreen (NVS) Enzymatic Assay for human Phosphatase and Tensin Homolog (PTEN) (AID 2283203)).
Outline: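 Loss of fluorescent product signal after mobility-shift separation reports PTEN activity, recombinant human enzyme, 1 h after compound addition. Single 25 uM duplicate screen, then concentration-response on actives; DMSO baseline.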

Chain of human Phosphatase and Tensin Homolog (PTEN), PTEN (gene 5728) (P60484 whole entry, looked up): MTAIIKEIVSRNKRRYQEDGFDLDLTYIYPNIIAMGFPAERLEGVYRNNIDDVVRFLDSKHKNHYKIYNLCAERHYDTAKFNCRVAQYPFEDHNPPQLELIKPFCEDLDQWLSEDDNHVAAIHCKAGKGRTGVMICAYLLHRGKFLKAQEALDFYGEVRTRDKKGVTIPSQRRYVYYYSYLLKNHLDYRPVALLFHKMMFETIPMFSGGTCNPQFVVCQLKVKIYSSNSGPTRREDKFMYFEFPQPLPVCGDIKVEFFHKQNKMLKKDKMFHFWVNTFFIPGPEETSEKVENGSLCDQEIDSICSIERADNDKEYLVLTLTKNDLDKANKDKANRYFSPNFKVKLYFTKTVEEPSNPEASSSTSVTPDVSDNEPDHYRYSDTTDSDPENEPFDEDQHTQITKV

Structure (SMILES) | outcome | AC50
Cc1ccc2ncccc2c1 | inactive | 
CC(C)c1cccc(C(C)C)c1N1C(=O)c2ccc(O)cc2C1=O | inactive | 
CCCCCCCCc1ccc(Nc2ccc(CCCCCCCC)cc2)cc1 | inactive | 
NC(=O)N1C(=O)C(C(=O)c2cc(Cl)cs2)c2cc(F)c(Cl)cc21 (stereo not drawn) |  | 25 µM (active)
CC(C)(O)c1coc(S(=O)(=O)NC(=O)Nc2c3c(cc4c2CCC4)CCC3)c1 | inactive | 
CCc1cccc(CC)c1N(COC)C(=O)CS(=O)(=O)O | inactive | 

These compounds were tested against human Protein Tyrosine Phosphatase Receptor Type C (PTPRC), PTPRC (gene 5788) (UniProt P08575) (assay: NVS_ENZ_hPTPRC: NovaScreen (NVS) Enzymatic Assay for human Protein Tyrosine Phosphatase Receptor Type C (PTPRC) (AID 2283212)).
Outline: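 Absorbance-based phosphatase activity of human PTPRC protein extracted from yeast was measured 1 h post-dosing. Compounds first tested at 25 uM in duplicate, then those passing threshold in singleton concentration series to 50 uM.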

Chain of human Protein Tyrosine Phosphatase Receptor Type C (PTPRC), PTPRC (gene 5788) (P08575 whole entry, looked up): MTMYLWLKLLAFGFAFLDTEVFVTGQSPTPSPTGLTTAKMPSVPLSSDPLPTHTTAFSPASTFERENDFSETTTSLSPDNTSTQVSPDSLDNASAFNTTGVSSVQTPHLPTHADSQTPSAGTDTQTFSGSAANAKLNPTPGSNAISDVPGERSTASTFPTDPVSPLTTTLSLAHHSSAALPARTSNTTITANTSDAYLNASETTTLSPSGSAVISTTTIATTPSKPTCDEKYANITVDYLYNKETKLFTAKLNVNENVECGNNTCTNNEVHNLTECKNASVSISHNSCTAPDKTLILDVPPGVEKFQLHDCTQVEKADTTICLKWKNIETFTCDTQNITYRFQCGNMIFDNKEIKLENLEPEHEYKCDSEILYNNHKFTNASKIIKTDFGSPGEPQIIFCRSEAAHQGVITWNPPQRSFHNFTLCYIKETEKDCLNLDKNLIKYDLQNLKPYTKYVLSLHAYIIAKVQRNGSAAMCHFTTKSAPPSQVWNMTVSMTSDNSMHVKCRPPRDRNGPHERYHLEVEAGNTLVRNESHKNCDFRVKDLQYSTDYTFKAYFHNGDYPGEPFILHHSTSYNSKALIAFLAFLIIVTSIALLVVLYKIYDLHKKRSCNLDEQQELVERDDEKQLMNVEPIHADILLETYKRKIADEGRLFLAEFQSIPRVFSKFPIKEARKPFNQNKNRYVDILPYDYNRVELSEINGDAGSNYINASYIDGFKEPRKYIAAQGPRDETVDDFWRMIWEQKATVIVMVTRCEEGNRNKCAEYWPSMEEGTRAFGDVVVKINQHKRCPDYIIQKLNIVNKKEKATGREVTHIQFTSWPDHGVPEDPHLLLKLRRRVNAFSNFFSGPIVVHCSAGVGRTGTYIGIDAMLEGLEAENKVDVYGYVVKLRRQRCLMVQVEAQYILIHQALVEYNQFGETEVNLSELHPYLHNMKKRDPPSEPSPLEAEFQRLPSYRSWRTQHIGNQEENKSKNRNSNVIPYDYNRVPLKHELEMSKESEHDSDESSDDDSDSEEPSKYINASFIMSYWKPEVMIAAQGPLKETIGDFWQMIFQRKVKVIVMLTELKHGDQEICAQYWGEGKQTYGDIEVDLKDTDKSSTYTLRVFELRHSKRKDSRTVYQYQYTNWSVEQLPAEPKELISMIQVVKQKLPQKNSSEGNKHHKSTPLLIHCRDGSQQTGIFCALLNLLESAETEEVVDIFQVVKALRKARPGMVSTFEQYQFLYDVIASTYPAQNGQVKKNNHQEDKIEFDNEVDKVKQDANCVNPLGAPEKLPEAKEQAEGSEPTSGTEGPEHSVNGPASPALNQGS

Structure (SMILES) | outcome | AC50
NC(=O)N1C(=O)C(C(=O)c2cc(Cl)cs2)c2cc(F)c(Cl)cc21 (stereo not drawn) | inactive | 
C[C@]12C[C@H](O)[C@H]3[C@@H](CCC4=CC(=O)CC[C@@]43C)[C@@H]1CC[C@@H]2C(=O)CO | inactive | 
CCCCC(CC)COC(=O)CC(C(=O)OCC(CC)CCCC)S(=O)(=O)O (stereo not drawn) |  | 25 µM (active)
Nc1ccccc1N |  | 7.6 µM (active)

What follows are compounds tested against rat Monoamine Oxidase, MAO-B, Central (MAOBC), Maob (gene 25750) (UniProt P19643) (assay: NVS_ENZ_rMAOBC: NovaScreen (NVS) Enzymatic Assay for rat Monoamine Oxidase, MAO-B, Central (MAOBC) (AID 2283238)).
Outline: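 Actives from a duplicate 25 uM screen went on to singleton concentration-response with a 50 uM maximum. Enzyme source was rat brain tissue MAO-B, assayed cell-free. Radiolabelled product was counted by scintillation 1.17 h post-dose, with signal loss relative to DMSO.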

Chain of rat Monoamine Oxidase, MAO-B, Central (MAOBC), Maob (gene 25750) (P19643 whole entry, looked up): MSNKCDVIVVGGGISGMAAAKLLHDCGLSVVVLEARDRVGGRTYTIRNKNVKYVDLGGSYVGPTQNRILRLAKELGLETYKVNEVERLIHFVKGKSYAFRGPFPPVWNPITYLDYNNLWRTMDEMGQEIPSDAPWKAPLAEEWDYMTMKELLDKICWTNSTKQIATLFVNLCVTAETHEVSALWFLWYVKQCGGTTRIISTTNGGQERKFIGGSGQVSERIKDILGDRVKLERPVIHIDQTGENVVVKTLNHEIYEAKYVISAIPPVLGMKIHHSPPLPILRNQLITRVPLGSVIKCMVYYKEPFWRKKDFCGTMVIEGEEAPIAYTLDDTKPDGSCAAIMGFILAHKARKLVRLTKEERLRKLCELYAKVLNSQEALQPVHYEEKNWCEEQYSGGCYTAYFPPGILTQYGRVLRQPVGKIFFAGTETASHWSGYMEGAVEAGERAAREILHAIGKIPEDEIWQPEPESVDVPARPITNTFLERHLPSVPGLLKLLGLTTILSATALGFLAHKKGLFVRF

Structure (SMILES) | outcome | AC50
O=C(O)c1cccnc1 | inactive | 
c1ccc(C(O[C@@H]2CCCN(CCc3ccc4c(c3)OCO4)C2)c2ccccc2)cc1 |  | 14.9 µM (active)
CC1(C)CC(N=C=O)CC(C)(CN=C=O)C1 (stereo not drawn) | inactive | 
